# In article PMC4336329 (PLoS ONE, 2015):
# The campaign covered roughly 310,000 compounds. About 14,000 (4.5%) showed an effect of 50% or more. The effect is printed as a negative number. What follows is part of a selection rich in strong results, with near analogues and random picks from the rest.
# Biological target: human ether-à-go-go-related gene (hERG) potassium channel (human, UniProt Q12809)
# Assay: primary screen, population patch clamp on CHO cells stably expressing hERG; higher = less effect of the substance
# 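Further: peak tail current of the secondary pulse compared with the same well before compound.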
# human ether-à-go-go-related gene (hERG) potassium channel, sequence (Q12809 whole entry, looked up): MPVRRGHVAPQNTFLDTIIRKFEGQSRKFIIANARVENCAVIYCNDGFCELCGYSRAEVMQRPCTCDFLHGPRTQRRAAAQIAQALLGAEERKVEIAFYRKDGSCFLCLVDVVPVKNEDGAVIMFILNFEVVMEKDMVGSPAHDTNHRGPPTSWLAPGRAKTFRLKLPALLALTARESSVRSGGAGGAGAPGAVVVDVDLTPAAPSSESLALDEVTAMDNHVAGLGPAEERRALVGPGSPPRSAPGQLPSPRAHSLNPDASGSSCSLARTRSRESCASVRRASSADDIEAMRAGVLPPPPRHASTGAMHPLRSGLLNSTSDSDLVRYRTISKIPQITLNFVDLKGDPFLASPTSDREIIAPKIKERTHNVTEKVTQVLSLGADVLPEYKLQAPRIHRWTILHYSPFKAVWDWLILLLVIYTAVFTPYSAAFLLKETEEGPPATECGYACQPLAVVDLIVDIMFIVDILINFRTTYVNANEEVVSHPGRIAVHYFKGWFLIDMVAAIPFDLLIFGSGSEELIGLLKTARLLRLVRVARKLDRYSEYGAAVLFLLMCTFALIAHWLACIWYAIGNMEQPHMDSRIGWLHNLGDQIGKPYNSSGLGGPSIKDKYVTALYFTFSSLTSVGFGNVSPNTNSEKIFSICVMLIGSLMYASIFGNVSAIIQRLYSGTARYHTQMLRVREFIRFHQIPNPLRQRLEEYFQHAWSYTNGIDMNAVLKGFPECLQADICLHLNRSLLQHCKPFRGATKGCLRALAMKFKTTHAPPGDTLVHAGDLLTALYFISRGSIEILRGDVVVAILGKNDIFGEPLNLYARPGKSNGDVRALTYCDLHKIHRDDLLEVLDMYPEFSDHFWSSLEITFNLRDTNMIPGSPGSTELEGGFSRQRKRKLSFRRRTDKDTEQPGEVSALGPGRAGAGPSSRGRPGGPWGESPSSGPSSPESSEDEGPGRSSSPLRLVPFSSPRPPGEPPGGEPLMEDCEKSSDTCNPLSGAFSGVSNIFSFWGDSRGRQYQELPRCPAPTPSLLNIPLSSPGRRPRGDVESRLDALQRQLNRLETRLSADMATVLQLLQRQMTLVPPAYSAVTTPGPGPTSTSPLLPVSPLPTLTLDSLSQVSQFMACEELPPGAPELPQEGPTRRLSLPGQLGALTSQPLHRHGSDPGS
row,SMILES,"hERG current change (%, negative = inhibition) at 10uM [%]"
1,CCOCCCNc1nc2nc3ccc(C)cn3c(=O)c2cc1C(=O)NCC1CCCO1 (stereo not drawn),-77.7
2,CCOc1cccc(/C=C(/C#N)c2nc3ccccc3[nH]2)c1OCC(=O)O,14.1
3,COc1ccc(CNC(=O)C/C(C)=N/NC(=O)COc2ccc(Br)cc2)cc1,-33.3
4,CCOC(=O)C1CCN(S(=O)(=O)c2ccc(OC)c(Cl)c2)CC1,9.79
5,COc1ccc(N2CCN(c3c(S(=O)(=O)c4ccccc4)cnc4ccc(OC)cc34)CC2)cc1,-17.7
6,CCOC(=O)N1CCC(N2CCCC(C(=O)c3cc(F)ccc3OC)C2)CC1 (stereo not drawn),-86.7
7,COc1ccc(-c2nc(CN3CCC(C(=O)NC4CCCC4)CC3)c(C)o2)cc1OC,-36.4
8,Cc1cc(C)cc(OCC(=O)NC(C)c2ccccc2)c1 (stereo not drawn),15.2
9,COC(=O)Cn1c(=NC(=O)CCS(=O)(=O)c2ccccc2)sc2c(OC)ccc(OC)c21,6.2
10,COc1ccccc1CCNC(=O)c1ccc(OC)c(OC2CCN(C(C)C)CC2)c1,-46.3
11,O=C(NC1CCCCC1)c1ccc(S(=O)(=O)N2CCOCC2)cc1,-2.69
12,OCC[C@H]1C[C@H](O)[C@@H](O)[C@@]2(OCc3ccccc32)O1,8.35
13,Cc1noc(C)c1NC(=O)N1CCN(Cc2ccccc2)CC1,8.04
14,COc1ccc(C(=O)NCC(=O)OCC(=O)N2N=C(c3ccc(Cl)cc3)CC2c2ccco2)cc1OC (stereo not drawn),-5.57
15,CCn1c(SCC(=O)NCc2ccc3c(c2)OCO3)nnc1-c1ccco1,-5.03
16,O=C(Nc1ccc(F)cc1)N(CCCN1CCOCC1)Cc1cc2cc3c(cc2[nH]c1=O)OCCO3,-25.1
17,CCOc1ccc(N(C)S(=O)(=O)c2ccc3[nH]cc(C(=O)NCCCOC)c(=O)c3c2)cc1,3.51
18,Cc1c(CN(C)C)c2c(n1Cc1ccccc1)C(=O)c1ccccc1-2.Cl,-75.6
19,O=C(NC1CCCCC1)N1CCN(c2ccc(Cl)cc2)CC1,-27.8
20,Cc1ccc(S(=O)(=O)N2CCOCC2)cc1C(=O)Nc1cccc(S(=O)(=O)N2CCCC2)c1,-38.3
21,CC(=O)COC(=O)C1=NN(c2ccccc2)C(=O)CC1,23.7
22,COc1ccccc1/C=N/NC(=O)c1cccc(NC(=O)c2ccccc2C)c1,-4.64
23,Cc1nnc(NC(=O)C2CCCN(S(=O)(=O)Cc3ccccc3)C2)s1 (stereo not drawn),-2.64
24,COc1ccc(Nc2ccc(Nc3ccc(OC)cc3)nn2)cc1,18.6
